# Screening results: PubChem BioAssay, several laboratories
# hcDAF12 agonist: activators of H. contortus DAF-12 nuclear receptor; HEK293 hcDAF-12 lit1-tk-luc reporter, luminescence; 0% DMSO, 100% Δ7-dafachronic acid; 370,000 tested, 1.4% active; AID 652067; activation, % at 6.8 µM;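 active = activation above the mean of all tested compounds plus 3 SD, cut at about 5.5% in these data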;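 note: 100% = response to 3 µM Δ7-dafachronic acid high control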
# Wnt bcat act: activators of Wnt/beta-catenin signaling | AID 743398 | Wnt/beta-catenin reporter cell assay, activator, plate reader | activation, % at 9.35 µM | 300,000 tested, 1.2% active; in the data active = activation above about 30%, passing the limit was not always enough; inconclusive = no clear call, values can overlap the other calls;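 note: 0% = neutral control wells and 100% = positive control wells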
# ssDAF-12 act: activates DAF-12 receptor from parasite S. stercoralis. HEK293 ssDAF-12/GRIP1 lit1-tk-luc reporter, luminescence; % of 3 µM dafachronic acid response. activation, % at 6.8 µM. 370,000 tested, 1% active. AID 652126;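 active = activation above the mean over all tested compounds plus 3 SD, cut at about 0.9% in these data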;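 note: 0% = DMSO-only wells and 100% = 3 µM delta7-dafachronic acid wells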
# esBAF inh: SWI/SNF esBAF complex inhibition; mouse ES cells, Bmi1-luciferase knock-in reporter, 24 h; 100% = twice the neutral-well signal; reporter increase, % at 12.5 µM; 350,000 tested, 2% active; AID 602393; in the data active = activation above about 40%; inconclusive = no clear call, values can overlap the other calls;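 note: 0% = median of the plate's neutral control wells and 100% = double that signal; a rise in the Bmi1 reporter signal indicates esBAF inhibition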
# hgDAF12 agonist: agonists of H. glycines DAF-12 nuclear receptor; activation, % at 6.8 µM; 370,000 tested, 1.8% active; HEK293 GAL4-hgDAF12 UAS-luciferase reporter, agonist luminescence; normalized to butyrate control; AID 687014;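 active = activation above a cutoff set at the mean of all screened compounds plus 3 SD, cut at about 10% in these data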;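 note: 0% = DMSO wells and 100% = sodium butyrate wells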
# DAX1 StAR inh: inhibitors of DAX1 repression of SF-1 activated StAR promoter; HEK293T StAR-luciferase reporter, SF-1/DAX-1 repression relief; inhibition, % at 6.8 µM; 370,000 tested, 1.1% active;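 active = inhibition above the mean over all tested compounds plus 3 SD, cut at about 3.6% in these data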;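 note: 0% = DAX-1 cells with DMSO and 100% = cells lacking DAX-1 with DMSO; higher inhibition means more luminescence from relief of DAX-1 repression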
# * marks the source's active call; other numbers are inactive results; ? = inconclusive; nt = not tested or not shown. Rows were chosen to be rich in hits. Some 4.2% of all compounds tested hit in one or more screens of this group.
SMILES,hcDAF12 agonist,Wnt bcat act,ssDAF-12 act,esBAF inh,hgDAF12 agonist,DAX1 StAR inh
COc1cccc(-c2cc(C(=O)Nc3cccc(O)c3)no2)c1,5,nt,0,-30,11*,4
Cc1[nH]n(-c2cccc(Cl)c2)c(=O)c1C=NCC(C)C,3,3,-1,nt,10,3
COc1ccccc1Nc1nc(C)cs1,-1,0,0,16,3,1
COc1ccc(-c2nc(-c3ccc(Br)cc3)no2)c(OC)c1,4,nt,1.0*,-8,12*,3
CO[C@@H]1CN(C)C(=O)c2cc(NS(C)(=O)=O)ccc2OC[C@@H](C)N(Cc2cccnc2)C[C@@H]1C,nt,nt,nt,-1,nt,nt
CC(=O)NCc1ccc(C(=O)CN2C(=O)NC3(CCCCC3C)C2=O)s1 (stereo unspecified),1,1,-1,nt,12*,0
COc1cccc(CNc2nc3cc(-c4cccc(Cl)c4)sc3c(=O)n2C)c1,1,-1,-1,5,1,1
CCOC(=O)c1ccc2c(c1)nc(SC/C(O)=C(\C#N)c1nc3ccccc3[nH]1)n2CC,5,nt,1.6*,-2,3,0
COc1cccc(C2c3[nH]c4ccccc4c3C[C@H]3C(=O)N(c4ccccc4C(=O)NCCCN4CCOCC4)C(=O)N23)c1 (stereo partly specified),5.7*,-1,-1,6,-1,-1
Cc1nc(C)c(-c2csc(Nc3ncccc3C)n2)s1,0,15,-1,55*,3,0
CCOC(=O)c1sc(S(C)(=O)=O)c2c1CCc1conc1-2,-1,55*,0,nt,0,0
CCOc1cc(/C=C(\C#N)c2nc3ccccc3[nH]2)ccc1OC(C)C(=O)O (stereo unspecified),0,0,-1,-4,1,-1
CCCNC(=O)Nc1nc2ccccc2s1,3,?,0,nt,12*,3
COc1ccc(NC(=O)N2CC[C@@H]3[C@@H](CO)N(C)c4ccc(-c5ccccc5F)cc4[C@@H]32)cc1,nt,nt,nt,4,nt,nt
C[C@@H]1CN([C@H](C)CO)C(=O)c2cc(NC(=O)Cc3cn(C)c4ccccc34)ccc2O[C@H]1CN(C)C(=O)Nc1ccc2c(c1)OCO2,6.2*,0,-1,37,3,0
CCC1CCCCN1C(=O)CSc1nnc(-c2cccs2)o1 (stereo unspecified),3,nt,1.0*,35,9,2
C[C@@H]1CCCCO[C@@H](CN(C)C(=O)NC2CCCCC2)[C@H](C)CN([C@@H](C)CO)C(=O)c2cc(NS(=O)(=O)c3cccs3)ccc2O1,nt,nt,nt,8,nt,nt
Cn1nc(C(F)(F)F)cc1-c1ccc(S(N)(=O)=O)s1,-1,23,-1,52*,2,0
C[C@@H]1CN([C@@H](C)CO)C(=O)c2c(c3ccccc3n2C)-c2ccccc2CO[C@H]1CN(C)C(=O)Nc1ccc2c(c1)OCO2,nt,nt,nt,86*,nt,nt
COc1ccc(C(=O)Nc2nc(-c3cccs3)cs2)cc1,-2,nt,-1,84*,1,-2
Cc1ccc2oc(Nc3nc(C)c(C)c(C)n3)nc2c1,3,41*,0,nt,4,2
CCOC(=O)C(C)On1c(-c2ccccc2)nc2ccc([N+](=O)[O-])cc21 (stereo unspecified),0,nt,-1,nt,12*,1
C[C@H]1CN([C@@H](C)CO)C(=O)c2cc(C#CC3CCCCC3)cnc2O[C@H]1CN(C)CC1CC1,nt,nt,nt,0,nt,nt
O=C(Nc1ccc(Oc2cccnc2)cc1)c1ccccc1Cl,-2,2,1,nt,5,-1
CC(Sc1nnc(-c2ccccc2F)o1)C(=O)Nc1ccc(N2CCOCC2)cc1 (stereo unspecified),1,-2,-1,18,1,1
SMILES,hcDAF12 agonist,Wnt bcat act,ssDAF-12 act,esBAF inh,hgDAF12 agonist,DAX1 StAR inh
Cc1noc(C)c1S(=O)(=O)Nc1ccc2c(c1)C(=O)N([C@@H](C)CO)C[C@H](C)[C@@H](CN(C)C(=O)Nc1ccc(C(F)(F)F)cc1)OCCCC[C@H](C)O2,nt,nt,nt,5,nt,nt
CCN1CCN(c2ncnc3c2cnn3-c2ccc(Cl)cc2)CC1,1,22,0,14,12*,2
CO[C@@H]1CN(C)C(=O)c2cc(NS(=O)(=O)c3ccc(C)cc3)ccc2OC[C@H](C)N(C)C[C@H]1C,nt,nt,nt,1,nt,nt
N/C(=N\OC(=O)c1cc(Cl)ccc1Cl)c1cccnc1,6.3*,nt,1,52*,2,0
COc1cccc(NC(=O)c2ccc3nsnc3c2)c1,3,24,1,56*,9,1
COc1ccc(NC(=O)CN(C)S(=O)(=O)c2cccs2)cc1,1,-3,-1,49*,3,1
Oc1[nH]c2ccccc2c1N=Nc1c(F)c(F)c(Cl)c(F)c1F,1,0,-1,8,0,1
O=C(C[C@H]1CC[C@@H](NC(=O)CN2CCOCC2)[C@@H](CO)O1)NCc1cccc(F)c1,nt,nt,nt,2,nt,nt
O=C(c1cc(COc2ccc(F)c(F)c2)on1)N1CCSCC1,2,12,1,51*,1,2
Cc1ccc(OCc2cc(C(=O)N(C)C3CCCc4ccccc43)no2)cc1C (stereo unspecified),5.8*,nt,-1,38,11*,1
COc1ccc2nc(-c3ccccc3)[nH]c2c1,5,75*,0,4,13*,4
C=CCOc1c(CNc2ccc(C(=O)O)cc2)cccc1OCC,-2,nt,-1,44*,0,1
COc1ccc2[nH]cc(C(=O)CN3CCCC(C)C3)c2c1 (stereo unspecified),0,nt,-1,-1,3,0
Cc1ccc(C(=O)N(CCN2CCCCC2)CC2CCCN(C3CCCC3)C2)s1 (stereo unspecified),3,15,0,nt,7,4.4*
CN(C)C(=O)[C@@H]1[C@@H](CO)[C@@H]2Cn3c(ccc(C4=CCCCC4)c3=O)[C@H]1N2Cc1ccncc1,nt,nt,nt,2,nt,nt
COc1ccc(-c2nc3ncccn3c2Br)cc1,3,5,0,nt,11*,2
CC(C)NC(=O)Nc1ccc2c(c1)C(=O)N([C@H](C)CO)C[C@@H](C)[C@H](CN(C)CC1CC1)OCCCC[C@@H](C)O2,nt,nt,nt,1,nt,nt
Fc1cccc(-c2cc3nc4c(c(NCc5ccco5)n3n2)CCCC4)c1,3,-1,0,8,11*,4.2*
Cc1cc(OCc2cc(C(=O)N(C)C3CCOC3)no2)cc(C)c1Cl (stereo unspecified),4,35*,0,83*,11*,1
COc1ccccc1NC(C)=O,0,nt,-2,-6,0,-1
COCC(=O)N1[C@H](C(=O)Nc2ccccc2)[C@@H](CO)[C@@H]2Cn3c(ccc(-c4cccnc4)c3=O)[C@@H]21,nt,nt,nt,-2,nt,nt
CCOc1ccc(-c2ccc(SCC(=O)NC3CCCCC3)nn2)cc1,3,20,-1,?,2,3
O=[N+]([O-])c1cccc(S(=O)(=O)Nc2cccc(-c3ccc(N4CCCC4)nn3)c2)c1,0,5,-1,18,1,-1
C[C@H](CO)N1C[C@H](C)[C@@H](CN(C)S(=O)(=O)c2cccs2)OCCCC[C@H](C)Oc2ccc(NC(=O)Nc3cccc4ccccc34)cc2C1=O,nt,nt,nt,-5,nt,nt
CCCNC(=O)N1C[C@@H](C)[C@H](OC)CN(C)C(=O)c2cc(NC(=O)C3CCC3)ccc2OC[C@@H]1C,nt,nt,nt,-2,nt,nt
